Results filed as inconclusive are left out. Where a call stands in place of a potency, no number is given. Activity calls are given as the source filed them. Unless noted, calls come from the whole dose curve; as a rule, active = well fitted curve in the direction sought with a large enough effect in the repeat runs; inconclusive = weak or mixed curves; inactive = no such curve, though single readings can be large; an effect the other way counts as inactive or inconclusive.
Columns and labels:
[1] = biological target: Peroxisome proliferator-activated receptor gamma (Homo sapiens) (UniProt P37231); assay: qHTS assay to identify small molecule agonists of the peroxisome proliferator-activated receptor gamma (PPARg) signaling pathway (AID 743094; active = well fitted activation curve with a large enough effect in the signal ratio in the repeat runs, not every such curve was filed as active; the % refers to the signal ratio)
How it was run: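 Cell-based bla reporter, HEK293H background, PPARg-driven UAS. Pre-incubation 5 h, 37C, 5% CO2. Compound 17 h, 37C. Substrate 1 h RT; fluorescence.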

[2] = biological target: Peroxisome proliferator-activated receptor gamma (Homo sapiens) (UniProt P37231); assay: qHTS assay to identify small molecule antagonists of the peroxisome proliferator-activated receptor gamma (PPARg) signaling pathway (AID 743191; calls by dose curve; note: series mostly up to about 63 µM; nearly all actives have a fitted effect of over 30% in size)
How it was run: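 GeneBLAzer PPARg UAS-bla HEK293H cells, 5 h post-plating, exposed to compounds 17 h at 37C. LiveBLAzer B/G FRET substrate added for 1 h at room temperature; beta-lactamase reporter read by fluorescence intensity.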

[3] = qHTS assay for small molecule agonists of the antioxidant response element (ARE) signaling pathway - cell viability counter screen (AID 743203; calls by dose curve; note: nearly all actives have a fitted effect of over 55% in size; note: potency is the fitted concentration of half-maximal effect)
How it was run: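 Measured in the same wells as the beta-lactamase ARE reporter, this read-out is CellTiter-Glo luminescence from HepG2 ARE-bla cells given compounds for 16 hrs.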

[4] = qHTS assay for small molecule activators of the heat shock response signaling pathway - cell viability counter screen (AID 743209); note: nearly all actives have a fitted effect of over 50% in size; note: potency is the fitted concentration of half-maximal effect
How it was run: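 Same-well multiplex: after 2.5 h room-temperature incubation with LiveBLAzer B/G substrate and fluorescence reading, CellTiter-Glo reagent was added to HSE-bla HeLa cells that had received compound for 5 h at 37 C; luminescence read after 30 min.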

[5] = biological target: Peroxisome proliferator-activated receptor delta (Homo sapiens) (UniProt Q03181); assay: qHTS assay to identify small molecule agonists of the peroxisome proliferator-activated receptor delta (PPARd) signaling pathway (AID 743212; calls by dose curve)
How it was run: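 Tox21 library screened in GeneBLAzer PPARd UAS-bla HEK293H cells. After compound treatment at 37 C, a FRET-based beta-lactamase substrate was applied for 2 h and fluorescence recorded.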

[6] = biological target: Peroxisome proliferator-activated receptor delta (Homo sapiens) (UniProt Q03181); assay: qHTS assay to identify small molecule antagonists of the peroxisome proliferator-activated receptor delta (PPARd) signaling pathway (AID 743215; active = well fitted inhibition curve with a large enough effect in the signal ratio in the repeat runs, not every such curve was filed as active; the % refers to the signal ratio;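 note: cells stimulated with agonist L165041 at 300 nM final during compound exposure; series mostly up to about 62 µM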)
How it was run: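 Fluorescence from cleaved LiveBLAzer B/G FRET substrate (2 h, room temperature) reports PPARd-driven beta-lactamase in HEK293H UAS-bla cells. Cells had been treated 17 h at 37 C with compound plus 300 nM final L165041.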

[7] = biological target: Bile acid receptor (Homo sapiens) (UniProt Q96RI1); assay: qHTS assay to identify small molecule agonists of the farnesoid-X-receptor (FXR) signaling pathway (AID 743220; active = well fitted activation curve with a large enough effect in the signal ratio in the repeat runs, not every such curve was filed as active; the % refers to the signal ratio)
How it was run: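 FXR-UAS-bla HEK 293T cells carrying a UAS-driven beta-lactamase reporter were plated for 5 h at 37C/5% CO2, then exposed to DMSO-dissolved Tox21 10K compounds for 16 h at 37C. A LiveBLAzer B/G FRET substrate was loaded for 2 h at room temperature before fluorescence reading.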

[8] = qHTS assay to identify small molecule agonists of the vitamin D receptor (VDR) signaling pathway - cell viability counter screen (AID 743224); note: nearly all actives have a fitted effect of over 50% in size; note: potency is the fitted concentration of half-maximal effect
How it was run: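 In parallel with the bla FRET readout, cytotoxicity toward VDR-bla cells after 16 h compound exposure was assessed by CellTiter-Glo, with luminescence recorded after a 30 min room-temperature incubation.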

[9] = qHTS assay to identify small molecule antagonists of the peroxisome proliferator-activated receptor gamma (PPARg) signaling pathway - cell viability counter screen (AID 743194); note: nearly all actives have a fitted effect of over 55% in size; note: potency is the fitted concentration of half-maximal effect
How it was run: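 Cytotoxicity counter screen in PPARg-bla HEK293H cells, same wells as reporter assay. Compounds plus 50 nM rosiglitazone (final) for 17 h at 37 C, then viability read by CellTiter-Glo luminescence.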

[10] = qHTS assay to identify small molecule antagonists of the farnesoid-X-receptor (FXR) signaling pathway - cell viability counter screen (AID 743221; active = well fitted cell-killing curve with a large enough effect in the repeat runs, not every such curve was filed as active; note: nearly all actives have a fitted effect of over 50% in size)
How it was run: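 Cytotoxicity is taken from ATP luminescence (CellTiter-Glo, 30 min, room temperature) in FXR-bla HEK 293T cells previously incubated 16 h at 37 C with compound and chenodeoxycholic acid at 50 uM final.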

[11] = biological target: Vitamin D3 receptor (Homo sapiens) (UniProt P11473); assay: qHTS assay to identify small molecule agonists of the vitamin D receptor (VDR) signaling pathway (AID 743222; calls by dose curve)
How it was run: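 Following 4 h attachment at 37C, VDR-bla cells (2,000 per well) received DMSO-dissolved compounds or controls. After 16 h incubation, LiveBLAzer B/G FRET substrate was added and fluorescence read 2 h later at room temperature.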

[12] = qHTS assay to identify small molecule antagonists of the vitamin D receptor (VDR) signaling pathway - cell viability counter screen (AID 743225); note: nearly all actives have a fitted effect of over 50% in size; note: potency is the fitted concentration of half-maximal effect
How it was run: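 Same-well multiplex: following 16 h treatment of HEK 293T cells carrying a UAS-driven beta-lactamase reporter with compound and agonist (3 nM final), and a 2 h FRET substrate step, CellTiter-Glo was added and luminescence read after 30 min.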

[13] = qHTS assay for small molecule agonists of the antioxidant response element (ARE) signaling pathway (AID 743202; active = well fitted activation curve with a large enough effect in the signal ratio in the repeat runs, not every such curve was filed as active; the % refers to the signal ratio; note: potency is the fitted concentration of half-maximal effect)
How it was run: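 HepG2 ARE-bla cells; 16 h treatment at 37 C; FRET-based beta-lactamase fluorescence read after 2 h substrate incubation at room temperature.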

[14] = qHTS assay for small molecule activators of the heat shock response signaling pathway (AID 743210; active = well fitted activation curve with a large enough effect in the signal ratio in the repeat runs, with a control signal flat, not every such curve was filed as active; the % refers to the signal ratio;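 note: HeLa cells with beta-lactamase reporter driven by heat shock elements; series mostly up to about 63 µM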)
How it was run: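 Following overnight attachment, HSE-bla HeLa cells received test compounds for 5 h at 37 C; beta-lactamase activity was then detected via FRET substrate fluorescence.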

[15] = qHTS assay to identify small molecule agonists of the peroxisome proliferator-activated receptor delta (PPARd) signaling pathway - cell viability counter screen (AID 743211); note: nearly all actives have a fitted effect of over 55% in size; note: potency is the fitted concentration of half-maximal effect
How it was run: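 Tox21 library compounds, delivered in DMSO, were incubated 17 h with PPARd-bla HEK293H cells; cytotoxicity was taken from CellTiter-Glo luminescence read 30 min after reagent addition.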

[16] = qHTS assay to identify small molecule antagonists of the peroxisome proliferator-activated receptor delta (PPARd) signaling pathway - cell viability counter screen (AID 743213); note: nearly all actives have a fitted effect of over 50% in size; note: potency is the fitted concentration of half-maximal effect
How it was run: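 Same-well viability: cells pre-incubated 5 h, dosed with compound plus 300 nM L165041, kept 17 h at 37 C, FRET substrate 2 h RT, then CellTiter-Glo 30 min RT and luminescence.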

[17] = biological target: Bile acid receptor (Homo sapiens) (UniProt Q96RI1); assay: qHTS assay to identify small molecule antagonists of the farnesoid-X-receptor (FXR) signaling pathway (AID 743217; active = well fitted inhibition curve with a large enough effect in the signal ratio in the repeat runs, not every such curve was filed as active; the % refers to the signal ratio)
How it was run: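 FRET fluorescence after 2 h room-temperature LiveBLAzer loading gives the readout. Prior step: FXR-bla HEK 293T cells, seeded and incubated 5 h, received test compounds plus 50 uM final CDCA for 16 h at 37 °C.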

[18] = qHTS assay to identify small molecule agonists of the farnesoid-X-receptor (FXR) signaling pathway - cell viability counter screen (AID 743218); note: nearly all actives have a fitted effect of over 45% in size; note: potency is the fitted concentration of half-maximal effect
How it was run: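 Readout: CellTiter-Glo luminescence, 30 min RT, multiplexed after the FXR-bla FRET reading. HEK 293T FXR-UAS-bla cells received compound 5 h post-plating and were incubated 16 h at 37 C.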

[19] = biological target: Vitamin D3 receptor (Homo sapiens) (UniProt P11473); assay: qHTS assay to identify small molecule antagonists of the vitamin D receptor (VDR) signaling pathway (AID 743223; active = well fitted inhibition curve with a large enough effect in the signal ratio in the repeat runs, not every such curve was filed as active; the % refers to the signal ratio)
How it was run: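 Quantitative HTS in VDR-bla reporter cells stimulated with 1alpha,25-dihydroxyvitamin D3, 3 nM final. Compound exposure 16 h, 37C, 5% CO2. Read-out: beta-lactamase FRET substrate fluorescence, 2 h RT.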

Chain of Peroxisome proliferator-activated receptor delta (Homo sapiens) (Q03181 whole entry, looked up): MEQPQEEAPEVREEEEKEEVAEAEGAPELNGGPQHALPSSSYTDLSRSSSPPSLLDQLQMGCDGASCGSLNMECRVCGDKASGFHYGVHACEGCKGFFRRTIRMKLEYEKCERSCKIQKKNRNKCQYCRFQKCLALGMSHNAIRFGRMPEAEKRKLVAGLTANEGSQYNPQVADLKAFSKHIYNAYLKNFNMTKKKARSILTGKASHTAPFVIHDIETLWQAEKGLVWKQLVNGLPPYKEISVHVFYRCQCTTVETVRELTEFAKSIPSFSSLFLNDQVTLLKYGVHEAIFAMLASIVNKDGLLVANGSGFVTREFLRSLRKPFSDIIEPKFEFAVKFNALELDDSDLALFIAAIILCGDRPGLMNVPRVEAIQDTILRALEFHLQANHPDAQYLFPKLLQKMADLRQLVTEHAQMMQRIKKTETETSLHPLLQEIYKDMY
Chain of Bile acid receptor (Homo sapiens) (Q96RI1 whole entry, looked up): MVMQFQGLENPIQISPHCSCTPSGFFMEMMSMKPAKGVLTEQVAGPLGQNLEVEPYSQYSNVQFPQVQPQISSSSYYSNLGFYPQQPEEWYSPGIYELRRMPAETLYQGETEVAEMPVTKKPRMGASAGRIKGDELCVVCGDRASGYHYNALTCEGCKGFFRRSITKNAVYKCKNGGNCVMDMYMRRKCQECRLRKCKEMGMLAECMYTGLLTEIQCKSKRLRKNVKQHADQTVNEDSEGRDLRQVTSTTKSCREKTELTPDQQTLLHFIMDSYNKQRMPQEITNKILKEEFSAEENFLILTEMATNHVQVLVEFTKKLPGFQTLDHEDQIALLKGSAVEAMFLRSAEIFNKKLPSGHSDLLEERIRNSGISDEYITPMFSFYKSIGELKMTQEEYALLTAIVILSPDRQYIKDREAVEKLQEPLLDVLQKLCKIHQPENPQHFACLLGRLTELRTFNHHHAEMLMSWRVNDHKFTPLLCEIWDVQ
Chain of Vitamin D3 receptor (Homo sapiens) (P11473 whole entry, looked up): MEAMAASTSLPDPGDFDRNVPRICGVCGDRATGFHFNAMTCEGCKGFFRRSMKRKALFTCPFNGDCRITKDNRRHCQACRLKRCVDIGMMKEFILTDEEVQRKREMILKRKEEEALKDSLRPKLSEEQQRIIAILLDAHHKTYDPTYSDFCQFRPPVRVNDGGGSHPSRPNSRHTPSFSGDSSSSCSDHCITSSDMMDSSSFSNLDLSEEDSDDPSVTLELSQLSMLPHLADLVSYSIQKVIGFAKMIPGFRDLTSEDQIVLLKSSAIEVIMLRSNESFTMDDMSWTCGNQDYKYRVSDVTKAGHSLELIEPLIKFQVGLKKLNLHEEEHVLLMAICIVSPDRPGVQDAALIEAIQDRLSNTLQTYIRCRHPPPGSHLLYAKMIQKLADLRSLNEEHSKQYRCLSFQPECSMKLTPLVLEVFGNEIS
Chain of Peroxisome proliferator-activated receptor gamma (Homo sapiens) (P37231 whole entry, looked up): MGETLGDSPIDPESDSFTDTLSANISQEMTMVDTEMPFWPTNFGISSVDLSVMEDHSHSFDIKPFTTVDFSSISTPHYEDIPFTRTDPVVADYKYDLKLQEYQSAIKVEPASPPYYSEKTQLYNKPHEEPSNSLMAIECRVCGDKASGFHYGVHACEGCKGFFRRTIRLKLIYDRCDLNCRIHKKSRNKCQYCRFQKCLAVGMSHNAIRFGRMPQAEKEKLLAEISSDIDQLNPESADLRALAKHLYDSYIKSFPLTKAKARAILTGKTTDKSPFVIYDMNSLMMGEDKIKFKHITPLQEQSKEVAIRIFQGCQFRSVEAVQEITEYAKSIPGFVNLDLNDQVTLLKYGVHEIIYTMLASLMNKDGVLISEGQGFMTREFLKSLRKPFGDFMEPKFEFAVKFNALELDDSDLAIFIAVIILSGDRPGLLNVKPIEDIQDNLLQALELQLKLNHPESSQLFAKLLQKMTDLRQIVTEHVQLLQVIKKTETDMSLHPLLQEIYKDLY

CN1CCC(=C2c3ccccc3CCc3sccc32)CC1
Potency [1]: inactive | Potency [2]: inactive | Potency [3]: inactive | Potency [4]: inactive | outcome [5]: inactive | outcome [6]: inactive | outcome [7]: inactive | Potency [8]: inactive

CCCCCOC(=O)c1ccc(O)cc1
Potency [1]: inactive | Potency [9]: inactive | Potency [3]: inactive | Potency [4]: inactive | outcome [6]: inactive | outcome [7]: inactive | Potency [10]: inactive | outcome [11]: inactive | Potency [8]: inactive | Potency [12]: inactive

CC(=O)/C=C/C1C(C)=CCCC1(C)C (centres undefined)
Potency [1]: inactive | Potency [9]: inactive | Potency [13]: inactive | Potency [3]: inactive | Potency [4]: inactive | outcome [14]: inactive | Potency [15]: inactive | Potency [16]: inactive | outcome [17]: inactive | Potency [18]: inactive | outcome [7]: inactive | Potency [10]: inactive | outcome [11]: inactive | Potency [19]: inactive | Potency [8]: inactive | Potency [12]: inactive

CC(Cc1cccc(C(F)(F)F)c1)NCCOC(=O)c1ccccc1 (centres undefined)
Potency [1]: inactive | Potency [9]: 23.7 µM (active) | Potency [3]: 23.7 µM (active) | Potency [4]: 23.7 µM (active) | Potency [15]: 21.1 µM (active) | Potency [16]: 18.8 µM (active) | Potency [18]: 21.1 µM (active) | Potency [8]: 23.7 µM (active) | Potency [12]: 16.9 µM (active)

S=C(S)NCCNC(=S)S
Potency [1]: inactive | Potency [9]: inactive | Potency [13]: 60 µM (active) | Potency [3]: inactive | Potency [4]: inactive | outcome [14]: inactive | Potency [15]: inactive | Potency [16]: inactive | Potency [10]: inactive | outcome [11]: inactive | Potency [8]: inactive

CCc1nn(C2CCCCC2)c2cc(C3(C#N)CCC(C(=O)O)CC3)ccc12 (centres undefined)
Potency [9]: inactive | Potency [13]: 27.3 µM (active) | Potency [3]: inactive | Potency [4]: inactive | outcome [14]: inactive | Potency [15]: inactive | Potency [16]: inactive | Potency [18]: inactive | outcome [7]: inactive | Potency [10]: inactive | outcome [11]: inactive | Potency [19]: inactive | Potency [8]: inactive | Potency [12]: inactive

CN1CCN(C2=Nc3cc(Cl)ccc3Nc3ccccc32)CC1
Potency [9]: inactive | Potency [3]: inactive | Potency [4]: inactive | outcome [14]: inactive | outcome [17]: inactive | Potency [18]: inactive | outcome [7]: inactive

COCCCCCCCCOCCC[Si](C)(O[Si](C)(C)C)O[Si](C)(C)C
Potency [1]: inactive | Potency [4]: 38.9 µM (active) | outcome [5]: inactive | Potency [16]: 15.5 µM (active) | outcome [17]: inactive | Potency [10]: inactive | outcome [11]: inactive | Potency [19]: inactive

CC(C)(C)c1cc(O)c(C(C)(C)C)cc1O
Potency [1]: inactive | Potency [4]: inactive | outcome [14]: inactive | outcome [5]: inactive | Potency [16]: inactive | Potency [18]: inactive | outcome [11]: inactive | Potency [19]: inactive | Potency [8]: inactive

Cc1cc(NC(=O)C(=O)O)cc(C)c1Oc1ccc(O)c2c1CCC2
Potency [13]: inactive | Potency [3]: inactive | Potency [4]: inactive | outcome [14]: inactive | Potency [15]: inactive | Potency [16]: inactive | outcome [17]: inactive | Potency [18]: inactive | outcome [7]: inactive | outcome [11]: inactive | Potency [8]: inactive | Potency [12]: inactive

Source: PubChem BioAssay (Tox21)
